Assays:
Experiment in all cases: log2 ratio of Biotin-Ahx-Ub-VS probe labelling (fragment/DMSO); higher = less target engagement (more negative = stronger competition), active = hit call of the paper (q ≤ 0.05, log2 ratio ≤ -1)
Conditions in all cases: compound concentration: 200 uM; treatment time: 3 h
[1] = molecular target: USP34 (UniProt Q70CQ2)
Outline: (§1)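 HEK293T lysate (495 µg per sample, in Tris/CHAPS/IGEPAL buffer with protease inhibitors) was treated in triplicate with fragment at 200 µM or with DMSO for 3 h. It was then treated with Biotin-Ahx-Ub-VS (0.5 µM final) for 1 h. Labelled DUBs were NeutrAvidin-enriched, digested with LysC and trypsin, and run by diaPASEF LC-MS/MS. Spectronaut label-free quantities were global-median-normalised. Values are average log2 ratios fragment/DMSO by unpaired t-test, using proteins with ≥2 unique peptides.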

[2] = molecular target: T1, USP36 (UniProt Q9P275)
T1 sequence (whole entry): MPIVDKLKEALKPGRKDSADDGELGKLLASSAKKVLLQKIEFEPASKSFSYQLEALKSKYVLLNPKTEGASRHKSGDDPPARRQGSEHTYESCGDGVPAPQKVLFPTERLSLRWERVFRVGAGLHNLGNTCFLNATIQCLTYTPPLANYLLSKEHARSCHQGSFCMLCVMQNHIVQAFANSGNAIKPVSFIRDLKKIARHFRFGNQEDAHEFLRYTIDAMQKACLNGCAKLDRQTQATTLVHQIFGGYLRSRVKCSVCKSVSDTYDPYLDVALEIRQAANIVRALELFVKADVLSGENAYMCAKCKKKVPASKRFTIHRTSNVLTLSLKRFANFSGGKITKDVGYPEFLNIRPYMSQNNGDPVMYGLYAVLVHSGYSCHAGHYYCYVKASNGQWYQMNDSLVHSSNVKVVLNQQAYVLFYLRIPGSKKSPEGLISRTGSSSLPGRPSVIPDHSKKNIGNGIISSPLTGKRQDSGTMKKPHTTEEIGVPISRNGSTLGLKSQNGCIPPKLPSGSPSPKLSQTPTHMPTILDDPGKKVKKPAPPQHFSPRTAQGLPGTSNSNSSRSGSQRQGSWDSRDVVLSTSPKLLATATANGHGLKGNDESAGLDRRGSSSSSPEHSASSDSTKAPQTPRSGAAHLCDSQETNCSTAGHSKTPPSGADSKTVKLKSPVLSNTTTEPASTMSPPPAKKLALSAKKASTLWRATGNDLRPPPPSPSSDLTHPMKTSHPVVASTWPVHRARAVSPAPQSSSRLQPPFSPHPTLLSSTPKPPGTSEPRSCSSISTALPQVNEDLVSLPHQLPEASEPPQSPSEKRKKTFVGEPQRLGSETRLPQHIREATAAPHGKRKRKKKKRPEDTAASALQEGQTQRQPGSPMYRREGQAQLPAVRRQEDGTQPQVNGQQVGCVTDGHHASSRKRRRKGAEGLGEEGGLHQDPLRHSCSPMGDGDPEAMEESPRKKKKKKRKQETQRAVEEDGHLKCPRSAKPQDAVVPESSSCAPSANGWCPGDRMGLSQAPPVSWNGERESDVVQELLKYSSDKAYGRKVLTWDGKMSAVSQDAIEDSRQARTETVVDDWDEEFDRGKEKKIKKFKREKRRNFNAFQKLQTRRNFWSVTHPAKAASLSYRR
Outline: as §1

[3] = molecular target: T2, USP38 (UniProt Q8NB14)
T2 sequence (whole entry): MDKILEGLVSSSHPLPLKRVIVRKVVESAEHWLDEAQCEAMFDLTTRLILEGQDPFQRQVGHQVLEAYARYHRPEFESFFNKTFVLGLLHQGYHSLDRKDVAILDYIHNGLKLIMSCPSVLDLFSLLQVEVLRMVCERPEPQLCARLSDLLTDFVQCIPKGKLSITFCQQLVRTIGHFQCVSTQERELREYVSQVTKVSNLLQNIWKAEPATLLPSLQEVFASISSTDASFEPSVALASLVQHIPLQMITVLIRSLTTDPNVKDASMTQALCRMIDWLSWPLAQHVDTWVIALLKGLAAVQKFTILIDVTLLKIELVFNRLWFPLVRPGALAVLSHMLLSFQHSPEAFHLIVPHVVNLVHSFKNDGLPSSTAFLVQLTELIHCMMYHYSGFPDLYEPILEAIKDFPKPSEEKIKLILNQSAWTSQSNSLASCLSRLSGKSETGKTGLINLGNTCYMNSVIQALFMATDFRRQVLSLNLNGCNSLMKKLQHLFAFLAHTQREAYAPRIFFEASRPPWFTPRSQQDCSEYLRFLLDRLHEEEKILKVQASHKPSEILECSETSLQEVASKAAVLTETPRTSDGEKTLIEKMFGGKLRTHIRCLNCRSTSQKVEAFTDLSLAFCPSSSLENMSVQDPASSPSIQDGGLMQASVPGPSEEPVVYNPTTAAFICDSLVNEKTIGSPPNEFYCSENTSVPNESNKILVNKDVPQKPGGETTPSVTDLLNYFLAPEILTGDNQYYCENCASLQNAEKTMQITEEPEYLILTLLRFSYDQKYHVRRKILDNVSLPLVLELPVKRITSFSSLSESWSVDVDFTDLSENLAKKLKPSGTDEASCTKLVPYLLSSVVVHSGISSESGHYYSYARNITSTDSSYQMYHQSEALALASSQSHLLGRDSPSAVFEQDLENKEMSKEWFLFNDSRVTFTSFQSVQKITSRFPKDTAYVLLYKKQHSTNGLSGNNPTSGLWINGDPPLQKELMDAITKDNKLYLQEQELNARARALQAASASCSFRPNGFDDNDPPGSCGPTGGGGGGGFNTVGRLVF
Outline: as §1

[4] = molecular target: T3, USP39 (UniProt Q53GS9)
T3 sequence (whole entry): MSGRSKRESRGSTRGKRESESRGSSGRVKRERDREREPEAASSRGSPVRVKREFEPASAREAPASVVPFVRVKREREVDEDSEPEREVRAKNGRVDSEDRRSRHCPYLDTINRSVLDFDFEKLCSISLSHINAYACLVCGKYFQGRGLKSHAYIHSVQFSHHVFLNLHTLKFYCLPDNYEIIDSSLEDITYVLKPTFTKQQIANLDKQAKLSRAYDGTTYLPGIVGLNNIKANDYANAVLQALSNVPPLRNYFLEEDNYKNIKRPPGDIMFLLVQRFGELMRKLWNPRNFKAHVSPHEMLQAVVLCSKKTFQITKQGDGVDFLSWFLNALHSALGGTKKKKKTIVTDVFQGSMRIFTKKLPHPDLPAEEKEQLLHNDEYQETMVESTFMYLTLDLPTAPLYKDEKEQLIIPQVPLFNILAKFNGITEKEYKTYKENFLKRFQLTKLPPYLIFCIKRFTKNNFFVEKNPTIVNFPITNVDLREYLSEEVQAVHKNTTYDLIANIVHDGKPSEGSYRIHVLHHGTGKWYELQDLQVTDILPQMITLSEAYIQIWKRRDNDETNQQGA
Outline: as §1

[5] = molecular target: T4, USP4 (UniProt Q13107)
T4 sequence (whole entry): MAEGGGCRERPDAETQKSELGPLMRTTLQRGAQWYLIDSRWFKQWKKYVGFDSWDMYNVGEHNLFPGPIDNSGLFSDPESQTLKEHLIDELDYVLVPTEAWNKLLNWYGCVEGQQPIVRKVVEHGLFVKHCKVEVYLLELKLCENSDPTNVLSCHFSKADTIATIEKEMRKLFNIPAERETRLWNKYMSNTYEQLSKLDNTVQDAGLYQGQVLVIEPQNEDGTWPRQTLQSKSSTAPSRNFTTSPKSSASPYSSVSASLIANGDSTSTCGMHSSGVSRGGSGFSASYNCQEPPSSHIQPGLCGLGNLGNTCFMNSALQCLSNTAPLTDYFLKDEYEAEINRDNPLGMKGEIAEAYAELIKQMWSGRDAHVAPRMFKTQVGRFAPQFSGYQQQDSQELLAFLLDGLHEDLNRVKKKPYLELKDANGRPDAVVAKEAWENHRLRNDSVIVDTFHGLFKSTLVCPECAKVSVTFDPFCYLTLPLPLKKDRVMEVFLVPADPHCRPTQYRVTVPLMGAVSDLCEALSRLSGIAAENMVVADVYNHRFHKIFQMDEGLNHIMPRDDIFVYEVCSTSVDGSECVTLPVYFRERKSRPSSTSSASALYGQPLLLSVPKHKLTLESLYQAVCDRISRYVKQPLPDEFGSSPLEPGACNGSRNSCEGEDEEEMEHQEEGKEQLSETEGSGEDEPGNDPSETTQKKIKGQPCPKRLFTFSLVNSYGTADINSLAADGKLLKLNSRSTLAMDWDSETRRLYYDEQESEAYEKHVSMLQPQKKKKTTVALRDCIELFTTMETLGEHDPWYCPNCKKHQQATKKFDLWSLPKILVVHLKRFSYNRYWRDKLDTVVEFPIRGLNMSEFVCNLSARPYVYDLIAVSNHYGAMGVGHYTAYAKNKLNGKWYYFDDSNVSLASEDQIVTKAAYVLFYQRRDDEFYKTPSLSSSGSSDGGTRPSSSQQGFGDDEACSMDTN
Outline: as §1

Measured: log2 ratio of Biotin-Ahx-Ub-VS probe labelling

Chain of USP34 (Q70CQ2 whole entry, the tested form may be a part): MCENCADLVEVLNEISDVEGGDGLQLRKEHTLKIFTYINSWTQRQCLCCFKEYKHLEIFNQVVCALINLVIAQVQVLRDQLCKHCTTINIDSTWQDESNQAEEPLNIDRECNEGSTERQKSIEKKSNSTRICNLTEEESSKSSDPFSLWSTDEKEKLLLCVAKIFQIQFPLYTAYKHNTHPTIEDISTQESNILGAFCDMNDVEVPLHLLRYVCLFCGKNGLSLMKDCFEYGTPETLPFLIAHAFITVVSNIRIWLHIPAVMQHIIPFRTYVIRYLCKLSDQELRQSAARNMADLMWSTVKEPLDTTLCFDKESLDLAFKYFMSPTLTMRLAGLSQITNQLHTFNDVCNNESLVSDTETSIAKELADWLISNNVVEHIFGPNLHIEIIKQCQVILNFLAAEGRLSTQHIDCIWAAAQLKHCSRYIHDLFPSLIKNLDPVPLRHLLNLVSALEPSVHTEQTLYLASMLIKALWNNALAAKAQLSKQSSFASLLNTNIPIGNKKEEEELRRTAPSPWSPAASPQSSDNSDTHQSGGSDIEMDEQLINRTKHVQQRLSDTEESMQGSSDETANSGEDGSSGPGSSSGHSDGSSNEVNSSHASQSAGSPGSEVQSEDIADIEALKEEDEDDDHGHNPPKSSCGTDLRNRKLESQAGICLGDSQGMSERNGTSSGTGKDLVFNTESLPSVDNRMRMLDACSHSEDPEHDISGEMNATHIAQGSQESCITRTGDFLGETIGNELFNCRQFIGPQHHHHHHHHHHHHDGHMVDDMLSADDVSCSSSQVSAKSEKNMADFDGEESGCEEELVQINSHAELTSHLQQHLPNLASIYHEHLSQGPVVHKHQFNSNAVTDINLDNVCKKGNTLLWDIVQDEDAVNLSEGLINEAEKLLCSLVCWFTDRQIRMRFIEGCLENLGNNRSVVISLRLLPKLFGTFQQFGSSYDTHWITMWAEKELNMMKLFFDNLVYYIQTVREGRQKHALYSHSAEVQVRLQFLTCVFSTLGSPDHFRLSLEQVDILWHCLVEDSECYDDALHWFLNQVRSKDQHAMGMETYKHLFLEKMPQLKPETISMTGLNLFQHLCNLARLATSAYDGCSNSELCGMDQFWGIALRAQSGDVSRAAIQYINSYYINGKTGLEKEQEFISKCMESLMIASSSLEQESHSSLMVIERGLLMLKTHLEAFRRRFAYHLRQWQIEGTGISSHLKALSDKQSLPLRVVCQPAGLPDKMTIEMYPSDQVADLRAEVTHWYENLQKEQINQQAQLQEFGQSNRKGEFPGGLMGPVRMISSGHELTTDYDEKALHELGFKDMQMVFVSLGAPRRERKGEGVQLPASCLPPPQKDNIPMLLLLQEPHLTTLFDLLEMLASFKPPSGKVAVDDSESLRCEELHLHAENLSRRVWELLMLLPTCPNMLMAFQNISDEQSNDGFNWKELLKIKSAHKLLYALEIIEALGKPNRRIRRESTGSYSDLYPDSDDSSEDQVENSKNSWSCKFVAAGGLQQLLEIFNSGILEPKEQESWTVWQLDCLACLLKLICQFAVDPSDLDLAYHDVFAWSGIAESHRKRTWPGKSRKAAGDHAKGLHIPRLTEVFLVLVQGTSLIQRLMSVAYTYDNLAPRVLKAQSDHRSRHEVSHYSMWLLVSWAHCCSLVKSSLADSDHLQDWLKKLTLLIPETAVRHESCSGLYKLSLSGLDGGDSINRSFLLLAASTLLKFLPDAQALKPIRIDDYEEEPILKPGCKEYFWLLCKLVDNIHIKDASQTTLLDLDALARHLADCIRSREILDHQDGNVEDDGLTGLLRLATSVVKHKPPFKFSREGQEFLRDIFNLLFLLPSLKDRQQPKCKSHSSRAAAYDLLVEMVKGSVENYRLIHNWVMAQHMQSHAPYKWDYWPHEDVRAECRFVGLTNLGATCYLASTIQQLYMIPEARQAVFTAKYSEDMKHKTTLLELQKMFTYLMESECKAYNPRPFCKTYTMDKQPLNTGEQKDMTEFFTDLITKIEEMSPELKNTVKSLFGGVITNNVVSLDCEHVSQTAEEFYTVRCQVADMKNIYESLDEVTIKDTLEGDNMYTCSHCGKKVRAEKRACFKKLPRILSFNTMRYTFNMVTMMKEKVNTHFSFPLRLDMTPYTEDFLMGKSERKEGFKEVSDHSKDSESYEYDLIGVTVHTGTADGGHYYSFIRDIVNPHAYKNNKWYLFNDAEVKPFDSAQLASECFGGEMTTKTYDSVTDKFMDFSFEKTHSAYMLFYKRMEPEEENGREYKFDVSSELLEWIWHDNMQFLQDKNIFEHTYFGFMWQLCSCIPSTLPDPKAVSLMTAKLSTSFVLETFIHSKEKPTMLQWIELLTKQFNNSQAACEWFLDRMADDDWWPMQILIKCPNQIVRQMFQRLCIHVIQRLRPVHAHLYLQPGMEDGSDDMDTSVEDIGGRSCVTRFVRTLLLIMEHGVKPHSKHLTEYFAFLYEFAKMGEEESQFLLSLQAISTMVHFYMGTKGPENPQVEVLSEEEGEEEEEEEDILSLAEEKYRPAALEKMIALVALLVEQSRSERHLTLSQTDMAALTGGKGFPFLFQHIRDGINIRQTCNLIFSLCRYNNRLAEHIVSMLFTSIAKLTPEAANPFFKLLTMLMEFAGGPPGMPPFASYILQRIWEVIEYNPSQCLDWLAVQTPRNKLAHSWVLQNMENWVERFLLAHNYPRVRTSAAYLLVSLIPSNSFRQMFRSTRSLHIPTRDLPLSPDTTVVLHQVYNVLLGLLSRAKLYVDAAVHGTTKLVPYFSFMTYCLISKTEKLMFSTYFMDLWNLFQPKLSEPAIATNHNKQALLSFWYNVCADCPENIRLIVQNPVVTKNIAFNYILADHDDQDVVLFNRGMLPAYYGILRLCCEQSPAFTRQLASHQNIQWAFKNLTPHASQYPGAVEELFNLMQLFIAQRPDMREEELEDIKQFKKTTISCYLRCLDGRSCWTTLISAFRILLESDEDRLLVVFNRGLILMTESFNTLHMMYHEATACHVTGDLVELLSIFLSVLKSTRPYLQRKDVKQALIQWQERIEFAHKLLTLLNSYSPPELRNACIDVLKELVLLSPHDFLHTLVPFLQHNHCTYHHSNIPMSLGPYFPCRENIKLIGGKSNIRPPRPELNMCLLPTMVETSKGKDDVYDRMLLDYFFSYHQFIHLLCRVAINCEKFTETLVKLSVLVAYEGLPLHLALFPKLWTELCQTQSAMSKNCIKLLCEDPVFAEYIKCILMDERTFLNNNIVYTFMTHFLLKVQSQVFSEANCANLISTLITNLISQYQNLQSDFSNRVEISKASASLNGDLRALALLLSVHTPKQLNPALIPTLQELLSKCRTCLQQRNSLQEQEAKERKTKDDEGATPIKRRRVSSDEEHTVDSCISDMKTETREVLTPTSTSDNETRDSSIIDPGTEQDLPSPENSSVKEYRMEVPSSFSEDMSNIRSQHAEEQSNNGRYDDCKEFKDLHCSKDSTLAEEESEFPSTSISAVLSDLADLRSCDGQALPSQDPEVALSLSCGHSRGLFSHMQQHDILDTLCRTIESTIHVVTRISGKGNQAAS

O=C(CCl)NCc1ccc(N2CCOCC2)c(F)c1
inactive: [1] -0.0627 | [2] -0.165 | [3] 0.104 | [4] 0.0411 | [5] 0.263

Source: the supplement of paper PMC11732987, “Enantioselective OTUD7B fragment discovery through chemoproteomics screening and high-throughput optimisation” (Communications Chemistry, 2025)
